These results are taken from the supplement of paper PMC6089552.

For this assay, the system named is A673/TR/shEF. The experiment in a line: cell viability (LOESS-normalised, relative to median of negative controls) (log2 ratio); higher = more viable cells (less compound effect), active = hit call of the paper (over 3 MAD below the median). As to conditions: treatment time: 72 h. In outline:
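For three days, A673/TR/shEF Ewing sarcoma cells in 384-well plates (1,500 per well) were treated with library compounds at two or more concentrations or with DMSO controls, after doxycycline had been added or withheld 24 h beforehand to induce EWS-FLI1 shRNA knockdown. Viability was read by CellTiter-Glo luminescence on an Envision reader. The data were LOESS-corrected per plate, divided by the median of negative controls and log2-transformed.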

The mark [1] stands for this setting: 0.025 µM, library screen: screen1, EWS-FLI1 expression: high (no doxycycline).
Setting [2] is: 0.025 µM, library screen: screen1, EWS-FLI1 expression: low (doxycycline-induced shRNA knockdown).
Where [3] appears, read: 0.25 µM, library screen: screen1, EWS-FLI1 expression: high (no doxycycline).
Setting [4] is: 0.25 µM, library screen: screen1, EWS-FLI1 expression: low (doxycycline-induced shRNA knockdown).
Where [5] appears, read: 2.5 µM, library screen: screen1, EWS-FLI1 expression: high (no doxycycline).
[6] abbreviates: 2.5 µM, library screen: screen1, EWS-FLI1 expression: low (doxycycline-induced shRNA knockdown).
The mark [7] stands for this setting: 25 µM, library screen: screen1, EWS-FLI1 expression: high (no doxycycline).
Setting [8] is: 25 µM, library screen: screen1, EWS-FLI1 expression: low (doxycycline-induced shRNA knockdown).
Where [9] appears, read: 0.103 µM, library screen: screen3, EWS-FLI1 expression: high (no doxycycline).
Setting [10] is: 0.103 µM, library screen: screen3, EWS-FLI1 expression: low (doxycycline-induced shRNA knockdown).
Where [11] appears, read: 0.308 µM, library screen: screen3, EWS-FLI1 expression: high (no doxycycline).
Where [12] appears, read: 0.308 µM, library screen: screen3, EWS-FLI1 expression: low (doxycycline-induced shRNA knockdown).
Where [13] appears, read: 0.926 µM, library screen: screen3, EWS-FLI1 expression: high (no doxycycline).
Setting [14] is: 0.926 µM, library screen: screen3, EWS-FLI1 expression: low (doxycycline-induced shRNA knockdown).
Where [15] appears, read: 2.8 µM, library screen: screen3, EWS-FLI1 expression: high (no doxycycline).
Where [16] appears, read: 2.8 µM, library screen: screen3, EWS-FLI1 expression: low (doxycycline-induced shRNA knockdown).
The mark [17] stands for this setting: 8.3 µM, library screen: screen3, EWS-FLI1 expression: high (no doxycycline).
[18] abbreviates: 8.3 µM, library screen: screen3, EWS-FLI1 expression: low (doxycycline-induced shRNA knockdown).
[19] abbreviates: 25 µM, library screen: screen3, EWS-FLI1 expression: high (no doxycycline).
The mark [20] stands for this setting: 25 µM, library screen: screen3, EWS-FLI1 expression: low (doxycycline-induced shRNA knockdown).
[21] abbreviates: 0.25 µM, library screen: screen2, EWS-FLI1 expression: high (no doxycycline).
Setting [22] is: 0.25 µM, library screen: screen2, EWS-FLI1 expression: low (doxycycline-induced shRNA knockdown).
Setting [23] is: 2.5 µM, library screen: screen2, EWS-FLI1 expression: high (no doxycycline).
Where [24] appears, read: 2.5 µM, library screen: screen2, EWS-FLI1 expression: low (doxycycline-induced shRNA knockdown).

Each structure is given as a SMILES string. Several values for one entry are separate records, joined by “and”; a condition that tells them apart may be missing. Equal values may be shown once. Among all 3,200 compounds or so, about 300 (9.4%) showed activity. For the sample, actives were picked, then their nearest neighbours and some compounds at random.

For the compound `Cn1cc(C2=C(c3cn(CCCSC(=N)N)c4ccccc34)C(=O)NC2=O)c2ccccc21`, the “cell viability (log2)” value under setting [1] is 0.0502 (inactive); the “cell viability (log2)” value under setting [2] was 0.0613 (inactive); the “cell viability (log2)” value under setting [3] is -0.0731 (inactive); the “cell viability (log2)” value under setting [4] was 0.0259 (inactive); the “cell viability (log2)” value under setting [5] was -1.27 (active); the “cell viability (log2)” value under setting [6] is -0.615 (active). For the same compound, the “cell viability (log2)” value was -4.25 (active) under setting [7] and -2.05 (active) under setting [8].

Regarding `Cn1cc(C2=C(c3ccc(Cl)cc3Cl)C(=O)NC2=O)c2ccccc21`, the “cell viability (log2)” value by setting is: under setting [9], 0.039 (inactive); under setting [10], 0.0193 (inactive); under setting [11], 0.0253 (inactive); under setting [12], 0.0244 (inactive); under setting [13], 0.0632 (inactive); under setting [14], 0.00111 (inactive). For the same compound, the “cell viability (log2)” value is 0.0516 (inactive) under setting [15]; -0.00589 (inactive) under setting [16]; 0.0741 (inactive) under setting [17]; 0.0603 (inactive) under setting [18]; 0.04 (inactive) under setting [19]; 0.0754 (inactive) under setting [20].

In the case of `O=C(Nc1c(-c2ccccc2)nc2ccc(Cl)cn12)c1ccc(F)cc1`, the “cell viability (log2)” value is 0.0947 (inactive) under setting [3], 0.0794 (inactive) under setting [4], 0.184 (inactive) under setting [5] and -0.0685 (inactive) under setting [6].

Turning to `NCC1OC(OC2C(N)CC(N)C(OC3OC(CO)C(O)C(N)C3O)C2O)C(O)C(O)C1O` (stereo not given), the “cell viability (log2)” value reads like this: under setting [3], 0.121 (inactive); under setting [4], -0.0254 (inactive); under setting [5], 0.206 (inactive); under setting [6], 0.0929 (inactive).

In the case of `COC(=O)c1c(C)c2c(c(C)c1OC(C)=O)OC(=O)c1c(C)c(Cl)c(O)c(Cl)c1O2`, the “cell viability (log2)” value under setting [3] was 0.0664 (inactive), the “cell viability (log2)” value under setting [4] is 0.0141 (inactive), the “cell viability (log2)” value under setting [5] is 0.0918 (inactive) and the “cell viability (log2)” value under setting [6] is 0.03 (inactive).

Regarding `C[C@@H]1[C@H]2[C@H](O[C@@H]3O[C@H](CO)[C@@H](O)[C@H](O)[C@H]3O)OC=C(C(=O)O)[C@H]2C[C@@H]1O`, the “cell viability (log2)” value is, setting by setting: under setting [3], 0.0698 (inactive); under setting [4], 0.0626 (inactive); under setting [5], 0.106 (inactive); under setting [6], -0.0365 (inactive).

With `COc1c(O)cc(O)cc1O`, the “cell viability (log2)” value reads like this: under setting [3], 0.0746 (inactive); under setting [4], 0.0275 (inactive); under setting [5], 0.127 (inactive); under setting [6], 0.0739 (inactive).

With `COc1cc(O)c(C)c(O)c1`, the “cell viability (log2)” value under setting [3] was 0.0455 (inactive), the “cell viability (log2)” value under setting [4] is 0.156 (inactive), the “cell viability (log2)” value under setting [5] was 0.0996 (inactive) and the “cell viability (log2)” value under setting [6] was 0.176 (inactive).

Take `COCc1cc(O)c(O)c(O)c1-c1c(COC)cc(O)c(O)c1O`: the “cell viability (log2)” value is, setting by setting: under setting [1], 0.13 (inactive); under setting [2], 0.0379 (inactive); under setting [3], 0.161 (inactive); under setting [4], -0.00717 (inactive); under setting [5], -0.00977 (inactive); under setting [6], 0.159 (inactive). Further, the “cell viability (log2)” value is -4.25 (active) under setting [7] and -2.42 (active) under setting [8].

Consider `CC(=O)c1c(C(C)=O)c(C)n(-c2cc(C)cc(C)c2)c1C`, for which the “cell viability (log2)” value by setting is: under setting [3], 0.0993 (inactive); under setting [4], 0.13 (inactive); under setting [5], 0.0722 (inactive); under setting [6], 0.0963 (inactive).

On to `CC(C)N1C(=O)C(=Cc2ccc(F)cc2)SC1=S`, for which the “cell viability (log2)” value is 0.0751 (inactive) under setting [3], 0.059 (inactive) under setting [4], 0.129 (inactive) under setting [5] and -0.0496 (inactive) under setting [6].

For `O=S(=O)(c1cccc2cnccc12)N1CCCNCC1`, the “cell viability (log2)” value is 0.279 under setting [1]; -0.0219 (inactive) under setting [2]; 0.333 under setting [3]; -0.0194 (inactive) under setting [4]; -0.187 (active) under setting [5]; 0.0781 (inactive) under setting [6]. In addition, the “cell viability (log2)” value under setting [7] is -0.284 (active) and the “cell viability (log2)” value under setting [8] was 0.0444 (inactive).

In the case of `O=S(=O)(c1cccc2cnccc12)N1CCNCC1`, the “cell viability (log2)” value runs as follows: under setting [21], 0.166 (inactive); under setting [22], 0.045 (inactive); under setting [23], 0.145 (inactive); under setting [24], 0.0254 (inactive).

Consider `O=S(=O)(c1cccc2c(I)cccc12)N1CCCNCC1`, for which the “cell viability (log2)” value reads like this: under setting [1], 0.188 (inactive); under setting [2], -0.167 (inactive); under setting [3], 0.201 (inactive); under setting [4], -0.255 (inactive); under setting [21], 0.178 (inactive); under setting [22], 0.133 (inactive). The “cell viability (log2)” value by setting is: under setting [5], -0.248 (active); under setting [6], -0.111 (inactive); under setting [23], 0.0746 (inactive); under setting [24], 0.0593 (inactive); under setting [7], -0.335 (active); under setting [8], -0.197 (active).

As for `CC1CNCCN1S(=O)(=O)c1cccc2cnccc12` (stereo not given), the “cell viability (log2)” value reads like this: under setting [1], 0.354; under setting [2], 0.0557 (inactive); under setting [3], 0.301; under setting [4], 0.0236 (inactive); under setting [21], 0.145 (inactive) and 0.204 (inactive); under setting [22], 0.0425 (inactive) and 0.187 (inactive). The “cell viability (log2)” value is -0.0561 (inactive) under setting [5]; 0.0655 (inactive) under setting [6]; 0.0837 (inactive) and 0.258 (inactive) under setting [23]; 0.0573 (inactive) and 0.209 (inactive) under setting [24]; -0.155 (active) under setting [7]; 0.112 (inactive) under setting [8].

`c1cc(CN2CCCNCCNCCCNCC2)ccc1CN1CCCNCCNCCCNCC1`: the “cell viability (log2)” value was 0.00595 (inactive) under setting [9]; 0.0496 (inactive) under setting [10]; 0.0705 (inactive) under setting [11]; 0.00482 (inactive) under setting [12]; 0.086 (inactive) under setting [13]; 0.0433 (inactive) under setting [14]. The “cell viability (log2)” value is 0.0246 (inactive) under setting [15]; 0.0244 (inactive) under setting [16]; 0.0572 (inactive) under setting [17]; 0.0352 (inactive) under setting [18]; 0.0828 (inactive) under setting [19]; 0.0617 (inactive) under setting [20].

As for `O=S(=O)(c1cccc2c(Cl)cccc12)N1CCCNCC1`, the “cell viability (log2)” value runs as follows: under setting [1], 0.198 (inactive); under setting [2], -0.106 (inactive); under setting [3], 0.179 (inactive); under setting [4], -0.113 (inactive); under setting [21], 0.275 (inactive); under setting [22], 0.144 (inactive). The “cell viability (log2)” value by setting is: under setting [5], -0.211 (active); under setting [6], -0.13 (inactive); under setting [23], 0.128 (inactive); under setting [24], 0.122 (inactive); under setting [7], -0.331 (active); under setting [8], -0.103 (inactive).
